PubChem BioAssay (NCATS)
Inconclusive results are not listed. Active and inactive are the calls of the source. Calls follow the shape of the dose curve; as a rule, active = well fitted curve in the direction sought with a large enough effect; inconclusive = small, poorly fitted or top-dose-only effect, or another doubt; inactive = no such curve, though single readings can be large; an effect the other way counts as inactive or inconclusive.

Assays:
CRL-7250 = normal cell line; assay: Cytotoxic Profiling of Annotated Libraries Using Quantitative High-Throughput Screening (AID 1296008); details: Five cell lines viability, CellTiter-Glo ATP luminescence, 48-72 h; max response: stronger effect = lower value; also: nearly all actives have a fitted effect of over 60% in size; as to max response: % is scaled to controls: 0 for no effect and ±100 for the full control effect
In short: (§1)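 Cytotoxicity was measured as CellTiter-Glo ATP luminescence, read after 10 min at room temperature. Compound treatment of the cells lasted 48 or 72 hr at 37 degrees Celsius in a qHTS format.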

HEK293 = assay: as above; details: Five cell lines viability, CellTiter-Glo ATP luminescence, 48-72 h; max response: stronger effect = lower value
In short: as §1

HaCat [1] = assay: as above; details: Five cell lines viability, CellTiter-Glo ATP luminescence, 48-72 h; max response: stronger effect = lower value
In short: as §1

KB-3-1 = assay: as above; details: Five cell lines viability, CellTiter-Glo ATP luminescence, 48-72 h; max response: stronger effect = lower value
In short: as §1

NIH3T3 = assay: as above; details: Five cell lines viability, CellTiter-Glo ATP luminescence, 48-72 h; max response: stronger effect = lower value
In short: as §1

HACAT [2] = assay: qHTS assay to identify novel small-molecules to repurpose for Merkel cell carcinoma treatment (AID 1296009); details: MCC and control cell lines, CellTiter-Glo viability, 72 h; at 44.8 µM (top of the series) unless noted; also: nearly all actives have a fitted effect of over 60% in size
In short: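 72 hr, 37 degree celsius; NPC 8-pt / MIPE 11-pt dose response; compound pinned in DMSO; CellTiter-Glo, 10 min RT, luminescence; normalized to no-cell and DMSO controls.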

C33A = assay: Primary qHTS to identify gynecologic anti-cancer compounds using libraries of approved drugs and bioactive compounds (AID 1345084); details: Gynecologic cancer cell panel viability, ATPlite luminescence, 48 h; series mostly up to 57.5 µM; also: % is scaled to controls: 0 for no effect and ±100 for the full control effect; nearly all actives have a fitted effect of over 55% in size
In short: (§2)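 Cell viability after 48 h drug treatment, ATPlite luminescence readout; five doses.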

CAOV3 = assay: as above; details: Gynecologic cancer cell panel viability, ATPlite luminescence, 48 h; series mostly up to 57.5 µM
In short: as §2

CASKI = assay: as above; details: Gynecologic cancer cell panel viability, ATPlite luminescence, 48 h; series mostly up to 57.5 µM
In short: as §2

Es-2 = assay: as above; details: Gynecologic cancer cell panel viability, ATPlite luminescence, 48 h; series mostly up to 57.5 µM
In short: as §2

HeLa = assay: as above; details: Gynecologic cancer cell panel viability, ATPlite luminescence, 48 h; series mostly up to 57.5 µM
In short: as §2

Hek293T = assay: as above; details: Gynecologic cancer cell panel viability, ATPlite luminescence, 48 h, control line for the selectivity index; series mostly up to 57.5 µM
In short: as §2

JEG-3 = assay: as above; details: Gynecologic cancer cell panel viability, ATPlite luminescence, 48 h; series mostly up to 57.5 µM
In short: as §2

CCOc1nc2c(N)ncnc2n1CC
inactive: outcome (CRL-7250) | max response (HEK293) 3.9% | outcome (HaCat [1]) | max response (KB-3-1) 5.09% | max response (NIH3T3) 3.41% | outcome (HACAT [2]) | Potency (C33A) | Potency (CAOV3) | outcome (CASKI) | Potency (Es-2) | Potency (HeLa) | Potency (Hek293T) | Potency (JEG-3)

C[C@@H](c1ccccc1)N(C(N)=NC#N)c1cccc2ncccc12
inactive: outcome (CRL-7250) | max response (HEK293) 0.131% | outcome (HaCat [1]) | outcome (KB-3-1) | max response (NIH3T3) 3.53% | outcome (HACAT [2]) | Potency (C33A) | Potency (CAOV3) | outcome (CASKI) | Potency (Es-2) | Potency (HeLa) | Potency (Hek293T) | Potency (JEG-3)

COc1ccc(NC(=O)c2ccc(-c3ccc(C(N)=O)cc3C)cc2)cc1N1CCN(C)CC1
inactive: max response (CRL-7250) -5.67% | max response (HEK293) -78.4% | outcome (HaCat [1]) | max response (KB-3-1) 1.64% | max response (NIH3T3) 4.28% | outcome (HACAT [2]) | Potency (C33A) | Potency (CAOV3) | outcome (CASKI) | Potency (Es-2) | Potency (HeLa) | Potency (Hek293T) | Potency (JEG-3)

COC(=O)C1=CO[C@@H](O[C@@H]2O[C@H](CO)[C@@H](O)[C@H](O)[C@H]2O)[C@@H]2[C@@H](CO)[C@@H](O)C(O)[C@H]12 (stereo partly specified)
inactive: outcome (CRL-7250) | max response (HEK293) -5.81% | outcome (HaCat [1]) | outcome (KB-3-1) | max response (NIH3T3) 1.79% | outcome (HACAT [2]) inactive [at 17.4 µM] | Potency (C33A) | Potency (CAOV3) | outcome (CASKI) | Potency (Es-2) | Potency (HeLa) | Potency (Hek293T) | Potency (JEG-3)

CC(=O)C1CCC(=O)N1Cc1ccccc1 (stereo unspecified)
inactive: outcome (CRL-7250) | max response (HEK293) -9.27% | outcome (HaCat [1]) | max response (KB-3-1) -4.66% | max response (NIH3T3) 3.14% | outcome (HACAT [2]) | Potency (C33A) | Potency (CAOV3) | outcome (CASKI) | Potency (Es-2) | Potency (HeLa) | Potency (Hek293T) | Potency (JEG-3)

CC1=C2CC(C)(C)CC2C(O)C2=C(C1)C(=O)OC2O (stereo unspecified)
inactive: outcome (CRL-7250) | max response (HEK293) 4.01% | outcome (HaCat [1]) | outcome (KB-3-1) | max response (NIH3T3) -6.57% | outcome (HACAT [2]) | Potency (C33A) | Potency (CAOV3) | outcome (CASKI) | Potency (Es-2) | Potency (HeLa) | Potency (Hek293T) | Potency (JEG-3)

CC(=O)OC[C@@]12C(=O)C[C@@H](C)[C@]3(C[C@@H](c4ccoc4)OC3=O)[C@H]1CC[C@H](OC(C)=O)[C@]21CO1
inactive: max response (CRL-7250) -3.74% | max response (HEK293) -0.582% | outcome (HaCat [1]) | outcome (KB-3-1) | max response (NIH3T3) -0.126% | outcome (HACAT [2]) inactive [at 17.4 µM] | Potency (C33A) | Potency (CAOV3) | outcome (CASKI) | Potency (Es-2) | Potency (HeLa) | Potency (Hek293T) | Potency (JEG-3)

CCC(C)/C=C(C)/C=C/C1=CC2=C(Cl)C(=O)C(C)(OC(C)=O)C(=O)C2=CN1C(CC(=O)O)C(=O)O (stereo unspecified)
inactive: max response (CRL-7250) 4.26% | max response (HEK293) 4.62% | outcome (HaCat [1]) | max response (KB-3-1) 7.58% | max response (NIH3T3) -16.9% | outcome (HACAT [2]) inactive [at 17.4 µM] | Potency (C33A) | Potency (CAOV3) | outcome (CASKI) | Potency (Es-2) | Potency (HeLa) | Potency (Hek293T) | Potency (JEG-3)

CC(C)=CCC/C(C)=C/CO[C@@H]1O[C@H](CO[C@@H]2O[C@@H](CO)[C@H](O)[C@H]2O)[C@@H](O)[C@H](O)[C@H]1O
inactive: max response (CRL-7250) -10.8% | max response (HEK293) -7.37% | outcome (HaCat [1]) | outcome (KB-3-1) | outcome (NIH3T3) | outcome (HACAT [2]) inactive [at 17.4 µM] | Potency (C33A) | Potency (CAOV3) | outcome (CASKI) | Potency (Es-2) | Potency (HeLa) | Potency (Hek293T) | Potency (JEG-3)

CCCC(C(=O)O)c1c(C)nc2ccc(Cl)cc2c1-c1ccccc1 (stereo unspecified)
inactive: max response (CRL-7250) 3.26% | max response (HEK293) -5.83% | outcome (HaCat [1]) | max response (KB-3-1) 2.25% | max response (NIH3T3) 1.27% | outcome (HACAT [2]) | Potency (C33A) | Potency (CAOV3) | outcome (CASKI) | Potency (Es-2) | Potency (HeLa) | Potency (Hek293T) | Potency (JEG-3)

CC1(C)CC[C@]2(C(=O)O[C@@H]3O[C@H](CO)[C@@H](O)[C@H](O)[C@H]3O)CC[C@]3(C)C(=CCC4[C@@]5(C)CC[C@H](O[C@@H]6O[C@H](C(=O)O)[C@@H](O[C@@H]7O[C@H](CO)[C@@H](O)[C@H](O)[C@H]7O)[C@H](O)[C@H]6O)C(C)(C)C5CC[C@]43C)C2C1 (stereo partly specified)
inactive: max response (CRL-7250) -9.08% | max response (HEK293) 3.3% | outcome (HaCat [1]) | outcome (KB-3-1) | max response (NIH3T3) 3.38% | outcome (HACAT [2]) inactive [at 9.27 µM] | activity change, negative = cytotoxicity (C33A) -1.25% [at 11.6 µM] | activity change, negative = cytotoxicity (CAOV3) 6.34% [at 11.6 µM] | activity change, negative = cytotoxicity (CASKI) 0.127% [at 11.6 µM] | activity change, negative = cytotoxicity (Es-2) -4.47% [at 11.6 µM] | activity change, negative = cytotoxicity (HeLa) 6.83% [at 11.6 µM] | activity change, negative = cytotoxicity (Hek293T) 3.96% [at 11.6 µM] | activity change, negative = cytotoxicity (JEG-3) -0.8% [at 11.6 µM]

CC(CC12CCCN1C(=O)C1CCCN1C2=O)OC(N)=O (stereo unspecified)
inactive: outcome (CRL-7250) | max response (HEK293) 2.01% | outcome (HaCat [1]) | max response (KB-3-1) 4.48% | max response (NIH3T3) 4.31% | outcome (HACAT [2]) | Potency (C33A) | Potency (CAOV3) | outcome (CASKI) | Potency (Es-2) | Potency (HeLa) | Potency (Hek293T) | Potency (JEG-3)
